Assay outcomes (PubChem)
CHX counter: affects cycloheximide protein synthesis inhibition readout, counter-screen. cell reporter, cycloheximide protein synthesis inhibition counterscreen. max response, %. actives 12% (n = 300,000); in the data active = max response mostly above about 13%, no sharp cut-off; inactive = mostly below about 14%; also: read at 38.3 µM for the half of the compounds with a filed dose
Pf growth 48h: inhibits P. falciparum growth in the first generation, 48 h; P. falciparum luciferase growth in erythrocytes, 48 h; Potency, µM (top dose mostly 28.7 µM), actives largely listed as inhibitors; actives 5.9% (n = 310,000); AID 504832; active = well fitted inhibition curve with a large enough effect; inconclusive = small, poorly fitted or top-dose-only effect, or another doubt; inactive = no such curve, though single readings can be large or run the other way
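Firefly luciferase activity from engineered P. falciparum reports growth; inhibitors lower the luminescent signal. Cultures contained 2% hematocrit erythrocytes at 0.1% final parasitemia.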
Pf growth 96h: P. falciparum growth inhibition at 96 hours; actives 6.9% (n = 320,000); AID 504834; P. falciparum luciferase reporter growth, 96 h; Potency, µM (top dose mostly 28.7 µM), usual class: inhibitors; active = well fitted inhibition curve with a large enough effect; inconclusive = small, poorly fitted or top-dose-only effect, or another doubt; inactive = no such curve, though single readings can be large or run the other way
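Two-generation exposure (96 h) targets delayed-death phenotype. Reporter parasites carrying integrated firefly luciferase, in red cells at 2% hematocrit and 0.05% parasitemia final, kept at 37 C, 5% CO2; luminescence loss indicates inhibition.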
SARS PLP yeast: inhibitors of SARS-CoV papain-like protease in yeast; S. cerevisiae expressing SARS-CoV PLpro, growth rescue; Potency, µM (highest dose often 32.9 µM), hits mostly activators; actives 0.19% (n = 330,000); AID 485353; also: nearly all actives have a fitted effect of over 55% in size
NS1 inh: inhibitors of influenza NS1 protein function; actives 0.4% (n = 270,000); Potency, µM (top dose mostly 46.1 µM); AID 2326; also: actives are rising curves; nearly all actives have a fitted effect of over 50% in size
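In this qHTS, NS1 from influenza A is expressed in budding yeast, where it slows growth. Cells are switched from glucose to 2% galactose medium (pH 6.0, -URA), treated with compound, and growth recovery is read at OD600.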
Shiga toxin inh: blocks Shiga toxin action in Vero cells; actives 9.2% (n = 290,000); Vero cells, Shiga toxin protein synthesis inhibition reporter; inhibition, % at 38.7 µM; in the data active = inhibition mostly above about 28%, no sharp cut-off; inactive = mostly below about 43%
Of the large screens only hits and unclear results are named; the others gave an inactive call. In the library only some 21% were active in any assay of this set; here they are far more common. Unless noted, calls follow the shape of the full dose curve.

O=C(Nc1ccccc1N1CCOCC1)c1cccc(S(=O)(=O)N2CCOCC2)c1	Pf growth 48h inconclusive, Pf growth 96h 4.65µM (no result: CHX counter, NS1 inh, Shiga toxin inh)
CC(C)c1ccc(NC(=O)C2CCN(C(=O)[C@@H]3Cc4ccccc4CN3)CC2)cc1	CHX counter 23, Shiga toxin inh 46
CCc1cc2ccc(OC)cc2nc1SCC(=O)N1CCN(C(=O)c2ccco2)CC1	Pf growth 48h inconclusive, Pf growth 96h inconclusive
O=C(Nc1cccc(Cl)c1)c1c(O)c2c(n(Cc3ccco3)c1=O)CCCC2	CHX counter 31.4, NS1 inh inconclusive
C#CCn1cc(C=C2C(=O)c3ccccc3C2=O)c2ccccc21	Pf growth 96h inconclusive
CCOc1ccc(C(C)=O)cc1COC(=O)C(C)N=C1NS(=O)(=O)c2ccccc21 (stereo not given)	none
O=C(/C=C/c1ccccc1)N1CCC[C@H]1CO	none
COc1ccc(-c2noc(N(C)CC(=O)Nc3cccc(C(F)(F)F)c3)n2)cc1	CHX counter 21
C/C(=N\Nc1nc2ccccc2[nH]1)c1ccc(C)o1	CHX counter 37.8, Pf growth 48h inconclusive, Shiga toxin inh 29.9
CC(=O)NS(=O)(=O)c1ccc2sc(C)nc2c1	none
Cc1ccc(C#N)c(SCc2nnc(-c3ccc(Cl)cc3)o2)n1	CHX counter 78, Shiga toxin inh 128
Cc1ccc(/C=N/NC(=O)c2ccc(Cn3cc([N+](=O)[O-])cn3)o2)cc1	Shiga toxin inh 21
O=C(Cc1cccc(NC(=O)C2CCN(C(=O)C3CCCCC3)CC2)c1)Nc1cccc(C(=O)N2CCCC2)c1	Pf growth 48h 13µM, Pf growth 96h 10µM (no result: CHX counter, NS1 inh, Shiga toxin inh)
CCOC(=O)c1cnc(SC)nc1N	CHX counter 17 (no result: Pf growth 48h)
COC(=O)c1cc(S(=O)(=O)N2c3ccccc3CC2C)cn1C (stereo not given)	none
Cc1ccc(Cn2ncc3c(N4CCN(C)CC4)ncnc32)cc1	Pf growth 96h 7.4µM (no result: NS1 inh)
O=C(NC1=NCCS1)C1COc2ccccc2O1 (stereo not given)	none
Clc1ccc(-n2cc(COCc3ccccc3)nn2)cc1	Shiga toxin inh 57 (no result: NS1 inh)
COC(=O)c1ccc(NC(=S)NC2CC3CCC2C3)cc1 (stereo not given)	CHX counter 41, Shiga toxin inh 104
C/C(=N\NC(=O)c1c(Cl)c(C)nn1C)c1cccc(NC(=O)c2cccc(F)c2)c1	Pf growth 48h inconclusive, Pf growth 96h inconclusive
c1ccc2[nH]c(CN3CCN(c4ncnc5c4oc4ccccc45)CC3)nc2c1	Pf growth 48h inconclusive
COc1ccccc1C1=NC(c2ccccc2)CN1c1ccccc1 (stereo not given)	none
CCN(CC(=O)Nc1ccc(NC(C)=O)cc1)C(=O)CC1OC(=O)c2ccccc21 (stereo not given)	none (no result: CHX counter, NS1 inh, Shiga toxin inh)
O=C(c1cccs1)N1CCN(Cc2ccccc2[N+](=O)[O-])CC1	none
COc1ccc(/C=C(/NC(=O)c2ccccc2)C(=O)N2CCCCC2)cc1OC	Pf growth 48h inconclusive, Pf growth 96h inconclusive
CCC(C)NC(=O)c1ccc(COc2ccccc2Cl)cc1 (stereo not given)	CHX counter 15.4, Pf growth 48h inconclusive (no result: Pf growth 96h)
Cc1ccccc1OCc1nc2ccccc2[nH]1	CHX counter 57, Shiga toxin inh 62
CNc1nc(Oc2ccc(C(=O)OC)cc2)nc(SC)n1	Pf growth 48h 10µM
O=C(NCCN1C(=O)C2C3C=CC(C3)C2C1=O)Nc1ccccc1O (stereo not given)	Pf growth 96h 9.3µM (no result: Pf growth 48h)
CCOC(=O)c1ccc2[nH]c3ccccc3c2c1	CHX counter 37, Pf growth 48h inconclusive, Shiga toxin inh 63
COc1cc(NC(=O)NS(=O)(=O)c2ccc(C)cc2)cc(OC)c1	NS1 inh 1µM (no result: Pf growth 48h)
CCOc1ccc(NC(=S)Nc2cc(-c3ccccc3)[nH]n2)cc1	Pf growth 48h inconclusive, Pf growth 96h inconclusive
Cc1cc(C)c(OCC(=O)Nc2ccccc2N2CCCCC2)c(C)c1	Pf growth 48h inconclusive, Pf growth 96h inconclusive (no result: CHX counter, NS1 inh, Shiga toxin inh)
Cc1ccc(S(=O)(=O)N(Cc2ccccc2)c2ccccc2C(=O)NCc2ccco2)cc1	CHX counter 25.0, Pf growth 48h 10.4µM, Pf growth 96h 5.86µM
COc1ccccc1N1C(=O)CCC1(C#N)c1ccccc1 (stereo not given)	none (no result: SARS PLP yeast)
COc1ccc(CCn2c(SCC(=O)Nc3cc(C)on3)nc3ccccc3c2=O)cc1OC	none
CN(Cc1nc(-c2cccs2)no1)CC(O)c1ccccc1 (stereo not given)	CHX counter 44, Shiga toxin inh 56
O=C(CN1CCC(n2nnc3cc(F)ccc32)CC1)N1CCc2ccccc2C1	Pf growth 48h 8.3µM
